In PubChem BioAssay:
Values without a mark were called inactive. For some of these results: Measured potencies and affinities stand elsewhere. The source made the active and inactive calls. Unless noted, the rule behind the calls is not given here.

How the values were obtained:
[1] = antimalarial activity against Dd2 strain (AID 2302;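 active = growth inhibition above 50% at the single 2 µM test dose, taken to imply half-maximal potency below 2 µM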;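 note: 0% = DMSO untreated growth and 100% = chloroquine plus artemisinin killed control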); conditions: P. falciparum Dd2 in RBCs, LDH growth readout, 72 h; at 2 µM; active compounds read high
[2] = HepG2 cytotoxicity, primary screen, cytotoxicity control for P. falciparum antimalarial project, cell-based, ATP luminescence (AID 2303;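 active = inhibition above 50%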;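 note: 0% = DMSO wells and 100% = digitonin-killed cells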); conditions: HepG2 viability, 24-48 h, at 10 µM, active compounds read high
[3] = target: L-lactate dehydrogenase (Plasmodium falciparum (isolate CDC / Honduras)) (UniProt Q27743); assay: PfLDH activity inhibition – cell lysate, 3D7 strain, counter-screen for P. falciparum growth inhibition project (AID 2304);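 note: 0% = vehicle and 100% = reference inhibitor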; conditions: P. falciparum 3D7 crude extract, LDH APAD/NBT absorbance; at 2 µM; active compounds read high
[4] = inhibition of 3D7 malaria parasite growth – strain 3D7 (AID 2306);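 note: 0% = DMSO wells and 100% = chloroquine plus artemisinin control wells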; conditions: P. falciparum 3D7 erythrocytic growth, LDH absorbance, 72 h; at 2 µM; active compounds read high
[5] = target: Calcium-dependent protein kinase 1 (Plasmodium falciparum (isolate 3D7)) (UniProt P62344); assay: PfCDPK1 kinase inhibitors, biochemical, TCAMS library (AID 1159585; cut-off not given, nearly all actives have IC50 up to about 0.98 µM;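 note: inhibitors leave more ATP so luminescence rises with inhibition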); conditions: recombinant PfCDPK1, Kinase-Glo ATP depletion luminescence
[6] = target: Plasmodium falciparum protein kinase 6 (PK6, PF3D7_1337100) (UniProt Q8IDW1); assay: PfPK6 kinase inhibitors, biochemical, TCAMS library (AID 1159586); conditions: recombinant PfPK6, Kinase-Glo ATP depletion luminescence
[7] = target: Protein kinase 7 (PK7), Plasmodium falciparum 3D7 (PF3D7_0213400) (UniProt Q7YTF7); assay: inhibition of Plasmodium PK7 catalytic activity – biochemical, TCAMS antimalarial set, Kinase-Glo luminescence (AID 1159587); conditions: recombinant PfPK7, Kinase-Glo ATP depletion luminescence
[8] = target: Calcium-dependent protein kinase 4 (Plasmodium falciparum (isolate 3D7)) (UniProt Q8IBS5); assay: PfCDPK4 kinase inhibitors, biochemical, TCAMS library (AID 1159588; cut-off not given, nearly all actives have IC50 up to about 0.91 µM); conditions: recombinant PfCDPK4, Kinase-Glo ATP depletion luminescence
Calcium-dependent protein kinase 4 (Plasmodium falciparum (isolate 3D7)), sequence (Q8IBS5 whole entry, looked up): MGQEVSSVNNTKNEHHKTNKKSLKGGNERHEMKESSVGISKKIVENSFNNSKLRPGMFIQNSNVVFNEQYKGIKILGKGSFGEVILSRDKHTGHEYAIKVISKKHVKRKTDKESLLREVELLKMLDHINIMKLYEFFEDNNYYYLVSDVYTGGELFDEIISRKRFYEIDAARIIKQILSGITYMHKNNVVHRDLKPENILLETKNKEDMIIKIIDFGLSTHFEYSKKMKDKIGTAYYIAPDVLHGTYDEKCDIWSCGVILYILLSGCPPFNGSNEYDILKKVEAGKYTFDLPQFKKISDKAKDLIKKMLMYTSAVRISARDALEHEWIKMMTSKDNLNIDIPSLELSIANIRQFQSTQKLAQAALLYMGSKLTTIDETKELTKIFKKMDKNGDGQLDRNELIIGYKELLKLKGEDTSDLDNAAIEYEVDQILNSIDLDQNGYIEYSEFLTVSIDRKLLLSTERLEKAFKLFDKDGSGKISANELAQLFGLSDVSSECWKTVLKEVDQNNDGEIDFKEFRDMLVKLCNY

Protein kinase 7 (PK7), Plasmodium falciparum 3D7 (PF3D7_0213400), sequence (Q7YTF7 1-343): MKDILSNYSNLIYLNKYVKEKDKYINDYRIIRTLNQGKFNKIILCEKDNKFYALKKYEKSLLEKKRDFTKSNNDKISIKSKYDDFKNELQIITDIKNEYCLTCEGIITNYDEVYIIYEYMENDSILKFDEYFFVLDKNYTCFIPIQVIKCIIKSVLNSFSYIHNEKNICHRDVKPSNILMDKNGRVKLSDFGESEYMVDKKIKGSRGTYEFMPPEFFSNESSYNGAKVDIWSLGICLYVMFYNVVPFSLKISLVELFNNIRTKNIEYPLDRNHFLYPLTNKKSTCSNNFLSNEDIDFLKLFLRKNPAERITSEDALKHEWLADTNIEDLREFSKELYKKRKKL
Plasmodium falciparum protein kinase 6 (PK6, PF3D7_1337100), sequence (Q8IDW1 1-305): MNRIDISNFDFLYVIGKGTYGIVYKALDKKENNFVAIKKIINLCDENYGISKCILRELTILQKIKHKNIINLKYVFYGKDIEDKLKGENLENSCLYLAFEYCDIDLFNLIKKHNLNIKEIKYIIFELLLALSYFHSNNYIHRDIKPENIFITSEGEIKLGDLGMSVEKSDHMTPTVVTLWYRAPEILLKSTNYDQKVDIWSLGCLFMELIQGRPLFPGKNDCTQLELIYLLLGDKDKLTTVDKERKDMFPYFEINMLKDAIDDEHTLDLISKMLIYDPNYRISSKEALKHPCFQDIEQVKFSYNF
Calcium-dependent protein kinase 1 (Plasmodium falciparum (isolate 3D7)), sequence (P62344 whole entry, looked up): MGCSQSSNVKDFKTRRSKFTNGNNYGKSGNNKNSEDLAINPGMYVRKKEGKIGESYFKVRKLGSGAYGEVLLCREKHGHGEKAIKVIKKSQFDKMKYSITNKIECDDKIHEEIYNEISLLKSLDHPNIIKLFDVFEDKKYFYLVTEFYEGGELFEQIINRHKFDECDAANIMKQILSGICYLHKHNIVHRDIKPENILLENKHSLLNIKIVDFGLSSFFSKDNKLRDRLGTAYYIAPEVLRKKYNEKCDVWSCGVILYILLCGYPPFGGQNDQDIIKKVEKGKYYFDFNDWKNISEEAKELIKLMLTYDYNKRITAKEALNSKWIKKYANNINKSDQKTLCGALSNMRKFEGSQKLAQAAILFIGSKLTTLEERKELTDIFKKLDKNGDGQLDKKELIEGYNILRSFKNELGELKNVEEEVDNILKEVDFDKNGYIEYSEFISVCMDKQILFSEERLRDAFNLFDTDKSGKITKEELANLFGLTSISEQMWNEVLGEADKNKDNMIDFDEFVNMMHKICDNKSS
L-lactate dehydrogenase (Plasmodium falciparum (isolate CDC / Honduras)), sequence (Q27743 whole entry, looked up): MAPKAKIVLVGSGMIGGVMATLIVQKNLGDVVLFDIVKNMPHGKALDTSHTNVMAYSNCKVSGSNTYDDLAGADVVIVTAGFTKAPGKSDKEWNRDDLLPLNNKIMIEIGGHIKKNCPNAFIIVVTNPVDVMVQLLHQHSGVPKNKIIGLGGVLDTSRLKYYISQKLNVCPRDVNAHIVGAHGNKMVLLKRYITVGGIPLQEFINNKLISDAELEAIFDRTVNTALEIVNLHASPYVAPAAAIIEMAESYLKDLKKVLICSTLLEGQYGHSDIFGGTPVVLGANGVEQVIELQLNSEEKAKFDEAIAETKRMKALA

SMILES | growth inhibition [1] | inhibition [2] | inhibition [3] [%] | growth inhibition [4] | outcome [5] | outcome [6] | outcome [7] | outcome [8]
CCN(CC)CCNC(=O)c1ccc(NC(=O)c2ccc(-c3cc(NC(=O)CC4CCCC4)ccc3C)cc2)cc1 | 95% (active) | 12% | -5 | 99% (active) | inactive | inactive | inactive | inactive
COc1ccc2nccc([C@@H](O)CN3CCC(NCc4nc5ccc(F)cc5[nH]4)CC3)c2c1 | 4% | 20% | -2 | 100% (active) | inactive | inactive | inactive | inactive
Cc1ccc(CNc2ccc3ncc(-c4cccc(C(=O)NCCN(C)C)c4)n3n2)c(C)c1 | 78% (active) | 97% (active) | -3 | 100% (active) | inactive | inactive | inactive | inactive
COc1cc(F)c2ncc(F)c(CCN3C[C@H](CNCc4ccc5c(n4)NC(=O)CS5)[C@H](O)C3)c2c1 | 47% | 10% | 2 | 91% (active) | inactive | inactive | inactive | inactive
O=C1CN(C(=O)CCC2CCCC2)C(c2ccc(F)cc2)c2cc(F)ccc2N1 (stereo not given) | 75% (active) | 12% | -5 | 100% (active) | inactive | inactive | inactive | inactive
CCCc1ccc(NC(=O)c2ccc(CN3CCCN(Cc4ccc(OC)cc4)CC3)cc2)cc1 | -4% | 47% | 0 | 81% (active) | inactive | inactive | inactive | inactive
CN(C)CCCc1cc2c(cc1Cl)CCN2C(=O)Nc1ccc(-c2ccncc2)c2ccccc12 | -2% | 4% | -2 | 94% (active) | inactive | inactive | inactive | inactive
O=C(Nc1cccc(C(F)(F)F)c1)c1cccc(S(=O)(=O)NCC2CCCN(CC3CCCCC3)C2)c1 (stereo not given) | 11% | 17% | -1 | 99% (active) | inactive | inactive | inactive | inactive
CCCCc1ccccc1NS(=O)(=O)c1ccc(OC)c(N2CCNCC2)c1 | 2% | 6% | 0 | 91% (active) | inactive | inactive | inactive | inactive
COc1ccc(C(C(=O)NC2CCN(C[C@H](O)c3ccnc4ccc(OC)cc34)CC2)N2CCN(c3ccc([N+](=O)[O-])cc3)CC2)cc1 (stereo not given in full) | 80% (active) | 17% | -3 | 99% (active) | inactive | inactive | inactive | inactive
Cc1cc2cc(/C=C/C(=O)NC3CCC(CCN4CCc5ccc(C#N)cc5CC4)CC3)ccc2[nH]1 (stereo not given) | 49% | 6% | -1 | 85% (active) | inactive | inactive | inactive | inactive
CCCCNCc1ccc(-c2nc(CN(CCCn3ccnc3)C(=O)N[C@@H]3C[C@H]3c3ccccc3)cs2)cc1 | 34% | 21% | 3 | 100% (active) | inactive | inactive | inactive | inactive
O=C(c1ccc(F)cc1)N1CCOC(CCN2CCC(c3ccccc3)CC2)(c2ccc(Cl)c(Cl)c2)C1 (stereo not given) | 84% (active) | 29% | -6 | 88% (active) | inactive | inactive | inactive | inactive
Cc1ccc(F)cc1S(=O)(=O)Nc1ccc(CCN2CCC(N3CCCCC3)CC2)cc1 | 15% | 25% | -3 | 99% (active) | inactive | inactive | inactive | inactive
Cc1ccc(S(=O)(=O)N2CCN(C(=O)c3cc(-c4ccccc4)n[nH]3)CC2)cc1 | 88% (active) | -8% | -7 | 91% (active) | inactive | inactive | inactive | inactive
CCCOc1ccc(-c2nonc2NC(=O)c2ccccc2OC)cc1OCCC | 82% (active) | 23% | -1 | 98% (active) | inactive | inactive | inactive | inactive
COc1ccc(NC(=O)/C=C/c2ccccc2Cl)cc1OCCN1CCC(NC2CC2)CC1 | 66% (active) | 23% | 3 | 101% (active) | inactive | inactive | inactive | inactive
COc1cccc(CNC(=O)NC2CCN(c3ccnc(Nc4ccc(F)cc4)n3)C2)c1 (stereo not given) | 64% (active) | 20% | -7 | 94% (active) | inactive | inactive | inactive | inactive
c1cc(CN2CCN(CCN3CCOCC3)CC2)cc(-c2csc(-c3nc4ccccc4[nH]3)c2)c1 | 99% (active) | 27% | -8 | 100% (active) | inactive | inactive | inactive | inactive
CCOc1c(OC)ccc2c1CCN(CCN1CCC(NC(=O)c3ccc(-c4cccc(C(F)(F)F)c4C(F)(F)F)cc3)CC1)C2 | 57% (active) | 30% | -7 | 102% (active) | inactive | inactive | inactive | inactive
